The panel holds about 83,000 compounds, 20% with a hit somewhere; the sample as a whole holds those more often.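 How to read the values: 0–100, growth inhibition (40 = 60% inhibited); 0, no net growth; -100 to 0, cell death (-40 = 40% of starting cells died; -100 = all dead).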 A number with no mark means an inactive call. Calls of active or inactive are those of the source. Rule for the calls: active = growth percent below 10; inactive = the rest.
system: OVCAR-3 ovarian; assay: NCI-60 one-dose screen, 48 h (100 = growth as untreated, 0 = no growth, -100 = all killed); details: 10 µM unless noted

Compound | growth
C=C1CC2(OC1=O)C(=O)Nc1ccccc12 (configuration not stated) | 6.75% (active)
Cc1ccc2c(c1)C(=O)/C(=C/c1ccc(OCC(=O)c3ccccc3)cc1)O2 | 106%
CCN(C(=O)CN1CCN(c2cc3c(cc2F)c(=O)c(C(=O)O)cn3C2CC2)CC1)c1nc(-c2ccc(OC)cc2)cs1 | 6.96% (active)
CS(CCCCN=C=S)=NC(=O)c1c(F)c(F)c(F)c(F)c1F (configuration not stated) | 57.3%
Cc1ccccc1CCO | 106%
O=C(O)c1c([N+](=O)[O-])cnc2ccccc12 | 118%
CC(=O)C1=C(O)C=C2Oc3c(C(=O)/C=C/c4cc(Cl)cc(Cl)c4)c(O)c(C)c(O)c3[C@]2(C)C1=O | -28.6% (active)
COc1cc(NC(N)=NCC(C)(C)COc2ccc(C(F)(F)F)cc2)cnc1C#N | 67.5%
CC1=CC(=O)CC(C)(C)[C@@]1(O)/C=C/[C@@H](C)O | 108%
OC(c1cc(-c2ccccc2)nc2ccc(Cl)cc12)C1CCCCN1 (configuration not stated) | 67.5%
CCC(=O)OCc1cccc(OC)c1 | 107%
CCCCCCCCCCCCCC(=O)C(C)N (configuration not stated) | 73.6%
CC1=C(C)C(=O)OC([C@](C)(O)[C@]2(O)CC[C@@]3(O)[C@@H]4C[C@H]5O[C@]56CC=CC(=O)[C@]6(C)[C@H]4CC[C@]23COC(=O)c2ccc(C)o2)C1 (some centres not stated) | -96.2% (active)
C=C1CC[C@@H]2[C@](C)(COC(C)=O)[C@H](OC(C)=O)CC[C@@]2(C)[C@@H]1CC(Nc1ccc(S(=O)(=O)Nc2ccc(Cl)nn2)cc1)C1=CCOC1=O (some centres not stated) | -56.1% (active)
CC(C)[C@H]1COC(=O)N1[C@@H]1C(=O)N([C@@H](CCC(=O)N2CCN(C3CCCC3)CC2)C(=O)N[C@@H]2CCCc3ccccc32)[C@@H]1/C=C/c1cccc(Br)c1 | 45.1%
Cc1cc(Cl)ccc1Nc1nc(C(F)(F)F)ccc1C(=O)N/N=C/c1ccc(F)cc1 | 9.84% (active)
Cn1c(=O)c2[nH]c(C(O)C(O)C(O)C(O)CO)nc2n(C)c1=O (configuration not stated) | 109%
C(=N\Nc1ccccn1)/c1ccccn1 | 7.56% (active)
COc1cccc(-c2cn3c(ccc4ccccc43)n2)c1 | 16.7%
COc1ccc2c(c1)C(=O)/C(=C/c1cccc(OCC(=O)Nc3nc4c(s3)CCCC4)c1)O2 | -68.6% (active)
c1ccc(-c2nc(N3CCOCC3)c3c4c(sc3n2)CCCCC4)nc1 | 74.2%
COc1ccc(-c2cn3c(ccc4ccccc43)n2)cc1 | 89.7%
COc1cc(OC)c(/C=C/C(=O)c2c(OC)cc(OC)cc2OC)c(OC)c1 | 6.92% (active)
COc1ccc(-c2cc(-c3ccc(N(C)C)cc3)nc(NC(=O)c3ccncc3)n2)cc1 | 98.8%

system: HS 578T breast; assay: as above; details: 10 µM unless noted

Compound | growth
O=C1/C(=C/c2ccc(F)cc2)CN(C(=O)CCN2CCC(=NO)CC2)C/C1=C\c1ccc(F)cc1 | 11.4%
CC/C=C\C[C@H](O)C/C=C1/C(=O)C=C[C@@H]1C/C=C\CCCC(N)=O | 55.2%
CC/C=C\C[C@H](F)C/C=C1/C(=O)C=C[C@@H]1C/C=C\CCCC(=O)OC | 45.2%
Nc1nc2c(c3ncccc13)C(c1ccc(Cl)c(Cl)c1)Cc1ncccc1-2 (configuration not stated) | 31.5%
Cn1c(=O)c2c(ncn2CC[N+](C)(C)C)n(C)c1=O | 110%
O=C(O)c1cccc2c1-c1ccccc1C2=O | 97.7%
CCOC(=O)C(C#N)C1CCCCC1 (configuration not stated) | 122%
CCCCNP1(NCCCC)=NP(NCCCC)(NCCCC)=NP(NCCCC)(NCCCC)=NP(NCCCC)(NCCCC)=N1 | -7.98% (active)
CC(=O)C1=C(O)C=C2Oc3c(C(=O)/C=C/c4cc(C(F)(F)F)cc(C(F)(F)F)c4)c(O)c(C)c(O)c3[C@]2(C)C1=O | -12.2% (active)
COc1ccc(OCC(=O)Nc2ccc(-c3nc4ccccc4s3)cc2C)cc1 | 87.8%
CCCCCCCCCC(=O)Oc1ccc(/C(=C(/C)c2ccccc2)c2ccc(OCCN3CCCC3)cc2)cc1 | 11.9%
COc1cccc(-c2nc3sccn3c2-c2ccnc(NCCCNS(=O)(=O)c3ccc(Cl)cc3)c2)c1 | 65.3%
CC/C=C\C[C@H](O)C/C=C1/C(=O)C=C[C@@H]1C/C=C\CCCC(=O)NC | 47.7%
COc1cccc(/C=C\C(=O)c2ccccc2)c1 | 85.8%
C=C1CC2(OC1=O)C(=O)Nc1ccccc12 (configuration not stated) | 83.1%
Cc1ccc2c(c1)C(=O)/C(=C/c1ccc(OCC(=O)c3ccccc3)cc1)O2 | 105%
CCN(C(=O)CN1CCN(c2cc3c(cc2F)c(=O)c(C(=O)O)cn3C2CC2)CC1)c1nc(-c2ccc(OC)cc2)cs1 | 81.8%
CS(CCCCN=C=S)=NC(=O)c1c(F)c(F)c(F)c(F)c1F (configuration not stated) | 90.8%
Cc1ccccc1CCO | 100%

Compound | growth
O=C(O)c1c([N+](=O)[O-])cnc2ccccc12 | 113%
CC(=O)C1=C(O)C=C2Oc3c(C(=O)/C=C/c4cc(Cl)cc(Cl)c4)c(O)c(C)c(O)c3[C@]2(C)C1=O | -16.6% (active)
COc1cc(NC(N)=NCC(C)(C)COc2ccc(C(F)(F)F)cc2)cnc1C#N | 31.6%
CC1=CC(=O)CC(C)(C)[C@@]1(O)/C=C/[C@@H](C)O | 105%
OC(c1cc(-c2ccccc2)nc2ccc(Cl)cc12)C1CCCCN1 (configuration not stated) | 61.6%
CCC(=O)OCc1cccc(OC)c1 | 101%
CCCCCCCCCCCCCC(=O)C(C)N (configuration not stated) | 70.6%
CC1=C(C)C(=O)OC([C@](C)(O)[C@]2(O)CC[C@@]3(O)[C@@H]4C[C@H]5O[C@]56CC=CC(=O)[C@]6(C)[C@H]4CC[C@]23COC(=O)c2ccc(C)o2)C1 (some centres not stated) | 3.52% (active)
C=C1CC[C@@H]2[C@](C)(COC(C)=O)[C@H](OC(C)=O)CC[C@@]2(C)[C@@H]1CC(Nc1ccc(S(=O)(=O)Nc2ccc(Cl)nn2)cc1)C1=CCOC1=O (some centres not stated) | 75.6%
CC(C)[C@H]1COC(=O)N1[C@@H]1C(=O)N([C@@H](CCC(=O)N2CCN(C3CCCC3)CC2)C(=O)N[C@@H]2CCCc3ccccc32)[C@@H]1/C=C/c1cccc(Br)c1 | 51.9%
Cc1cc(Cl)ccc1Nc1nc(C(F)(F)F)ccc1C(=O)N/N=C/c1ccc(F)cc1 | 4.52% (active)
Cn1c(=O)c2[nH]c(C(O)C(O)C(O)C(O)CO)nc2n(C)c1=O (configuration not stated) | 107%
C(=N\Nc1ccccn1)/c1ccccn1 | 62.8%
COc1cccc(-c2cn3c(ccc4ccccc43)n2)c1 | 21.6%
COc1ccc2c(c1)C(=O)/C(=C/c1cccc(OCC(=O)Nc3nc4c(s3)CCCC4)c1)O2 | -16.2% (active)
c1ccc(-c2nc(N3CCOCC3)c3c4c(sc3n2)CCCCC4)nc1 | 65%
COc1ccc(-c2cn3c(ccc4ccccc43)n2)cc1 | 96.2%
COc1cc(OC)c(/C=C/C(=O)c2c(OC)cc(OC)cc2OC)c(OC)c1 | 52.6%
COc1ccc(-c2cc(-c3ccc(N(C)C)cc3)nc(NC(=O)c3ccncc3)n2)cc1 | 97.2%

Reference: PubChem BioAssay (NCI)
